ALDH1A1 block: inhibitors of human aldehyde dehydrogenase 1A1; P00352; Purified ALDH1A1, NADH fluorescence, propionaldehyde substrate; Potency, µM (highest dose often 75.3 µM), for the others: top-dose activity, negative = inhibition, usual class: inhibitors; 220,000 tested, 7.3% active; AID 1030;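 further: potency means the concentration at half of the fitted maximal effect; plate controls were no enzyme wells and a reference inhibitor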
Target sequence (P00352 whole entry, looked up): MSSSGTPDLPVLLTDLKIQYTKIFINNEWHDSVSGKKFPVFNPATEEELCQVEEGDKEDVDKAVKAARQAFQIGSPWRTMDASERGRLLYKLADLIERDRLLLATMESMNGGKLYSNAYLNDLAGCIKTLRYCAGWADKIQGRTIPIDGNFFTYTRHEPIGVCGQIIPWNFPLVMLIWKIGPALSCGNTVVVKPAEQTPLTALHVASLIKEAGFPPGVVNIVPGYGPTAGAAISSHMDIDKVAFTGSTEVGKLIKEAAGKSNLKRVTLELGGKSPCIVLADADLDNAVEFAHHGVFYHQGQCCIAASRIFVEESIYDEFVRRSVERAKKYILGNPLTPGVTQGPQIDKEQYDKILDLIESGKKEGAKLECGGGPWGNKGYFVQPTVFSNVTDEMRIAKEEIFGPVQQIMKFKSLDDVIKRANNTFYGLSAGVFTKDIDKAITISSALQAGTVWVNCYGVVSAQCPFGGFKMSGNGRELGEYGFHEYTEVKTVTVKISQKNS
IMPase inh: IMPase inhibition in cells; P97697; CHO-M1 cells, IP1 accumulation, HTRF TR-FRET ratio; inhibition (IP1 accumulation), % at 46.1 µM; 120,000 tested, under 10 active; AID 901; active means well fitted curve in the direction sought with a large enough effect in the signal ratio, not every such curve was filed as active; inconclusive means small, poorly fitted or top-dose-only effect, or a change in a side signal; inactive means no such curve, though single readings can be large or run the other way; the % refers to the signal ratio;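 further: cells stimulated with carbachol in lithium chloride buffer; plate controls were DMSO basal wells for no effect and reference inhibitor wells for full effect; higher means more IMPase inhibition seen as more IP1 and lower FRET ratio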
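Carbachol-driven Gq signalling in CHO-M1 cells (2000/well) generates IP1. Compounds that block IMPase raise IP1 and so reduce the FRET signal from Eu-anti-IP1 and d2-IP1 after a 10 min room-temperature lysis.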
HPGD block: inhibitors of human 15-hydroxyprostaglandin dehydrogenase (HPGD). 150,000 tested, 4.3% active. purified HPGD, NADH fluorescence kinetic, PGE2 substrate. AID 894. Potency, µM, inactives show at the highest dose activity change, negative = inhibition, actives largely listed as inhibitors. P15428; further: potency means the concentration at half of the fitted maximal effect
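20 nM HPGD preincubated 15 min at room temperature with compound in 50 mM Tris-HCl pH 8, 0.01% Tween 20. Started with 1 mM NAD+ and 30 uM prostaglandin E2; NADH fluorescence (360/450 nm) read 5 times over 30-s intervals, last minus first.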
* = called active by the depositor; u = inconclusive; x = no result shown; [ ] = another dose, or the depositor's remark. Rows were chosen to be rich in hits. Some 9% of all compounds tested hit in one or more screens of this group. Unless noted, the call rests on the fitted dose curve; in most records, active means well fitted inhibition curve with a large enough effect (not every such curve was filed as active); inconclusive means small, poorly fitted or top-dose-only effect, or another doubt; inactive means no such curve, though single readings can be large or run the other way. Unless noted, on the % scale 0 is the no-effect control and ±100 the full control effect.

SMILES	ALDH1A1 block	IMPase inh	HPGD block
CC1(C)OC(=O)C=C[C@@]2(C)C1C[C@@H](O)[C@]1(C)C2CC[C@@]2(C)C(c3ccoc3)OC(=O)[C@H]3O[C@]321 (some centres undefined)	-5.1%	x	-5.2%
COC(=O)/C(=C\C(=O)c1ccc([N+](=O)[O-])cc1)Nc1ccc(OC)cc1	-6.5%	x	x
O=C(CCCCl)NC1=NN(c2ccccc2)C(=O)C1	8.91µM*	1.7	-5.3%
CCCN1C(=O)C2(C(C(=O)c3ccc(C)o3)=C(O)C(=O)N2CCCN2CCOCC2)c2ccccc21 (centres undefined)	10µM*	-26.6	-4.4%
COc1ccc2nc(Nc3ccccc3)sc2c1	1.6%	x	x
O=C(Nc1ccc2oc(-c3cccnc3)nc2c1)c1ccc(-c2cccc(OC(F)(F)F)c2)o1	x	-14.6	x
Cc1ccc(S(=O)(=O)Nc2ccc(O)c(C(=O)O)c2)c(C)c1	u	x	-8.9%
Cc1c(Nc2cc(N3CCCCCC3)c3nonc3c2[N+](=O)[O-])c(=O)n(-c2ccccc2)n1C	5.1%	4.5	11.2µM*
CCS(=O)(=O)CCSc1nc2ccccc2o1	3.8%	5.7	-6.8%
CCOc1cc(OCC)cc(C(=O)NCCCN2CCOCC2)c1	2.2%	x	x
COc1ccccc1C(=O)Oc1ccccc1C(=O)Nc1ccccc1	9.1%	x	x
CCOc1cc2[nH]c(=O)n(Cc3ccc(C(=O)NCCCN4CCC(C)CC4)cc3)c(=O)c2cc1OCC	-10.3%	x	x
O=C(ONC1=NCCCCC1)c1ccc([N+](=O)[O-])cc1	-7.5%	x	x
CCOC(=O)c1c(NC(=O)C2CCCO2)sc(C(N)=O)c1C (centres undefined)	u	x	-10.2%
O=[N+]([O-])c1ccc2[nH]nc(-c3ccccc3)c2c1	2.3%	x	14.1µM*
COc1cc(N2CCCC2)c(OC)cc1/C=C(/C#N)c1cccc(F)c1	u	-0.8	-25.1%
COc1ccc(N2CCN(S(=O)(=O)c3ccc(C(=O)NCc4ccco4)cc3)CC2)cc1	7.94µM*	7.1	-5.3%
CCCCC(=O)Nc1ccc(C(=O)N2CCC(C(=O)OCC)CC2)cc1	1.3%	-3.0	-6.6%
CC(C)(C)OC(=O)NCCCC1=CC2=CC(=O)C(C)(OC(=O)c3ccc(Cl)nc3)C(=O)C2=CO1 (centres undefined)	-6.3%	x	-7.8%
COc1ccc(C/C(N)=N/OC(=O)C(c2ccccc2)c2ccccc2)cc1OC	6.31µM*	0.5	x
O=Cc1ccccc1Cl	9.4%	x	-7.0%
Fc1cccc(NC(=S)N2CCCCC2)c1	-1.4%	-1.4	-9.1%
O=C(O)[C@H]1CCCC[C@@H]1c1c2ccc(=O)c(O)c-2oc2c(O)c(O)ccc12	-9.0%[13.5 µM]	x	4.47µM*
COc1ccc(CC(=O)c2ccc(O)cc2O)cc1	u	x	25.1µM*
O=[N+]([O-])c1cccc(/C=N\NC2=CS(=O)(=O)C=C2)c1	-2.1%[13.5 µM]	x	-8.7%
SMILES	ALDH1A1 block	IMPase inh	HPGD block
Cc1cc2ccccc2n1CCNC(=O)c1ccc(Br)cc1	x	5.1	x
C=CCN1c2ccccc2[C@]23C[C@@H](C(=O)OC)N(S(=O)(=O)c4cccs4)C2=NC(C(=O)OC)=C(C(=O)OC)[C@H]13	12.4%[13.5 µM]	x	2.1%
O=C(CN1C(=O)NC2(CCCCCCC2)C1=O)NC1CCCc2ccccc21 (centres undefined)	-4.1%	-3.9	-8.6%
CCOc1ccc(/C=C/C(=O)Nc2sc3c(c2C(=O)OC)CCC3)cc1	x	-3.0	x
CC(C)P(=O)(Cc1cccc(C#N)c1)C(C)C	0.1%	-3.3	-13.8%
Cc1ccc(C(=O)N2CC(C(=O)O)C2)cc1	-1.5%	x	x
COc1ccc(-c2nc(-n3c(C)c(C(C)=O)c(C(C)=O)c3C)sc2C)cc1	u	2.8	-17.4%
O=C(COC(=O)c1ccccn1)NCCCc1ccccc1	-12.2%	-9.6	1.5%
CCN(CC)CC(=O)NCc1cc(-c2ccc(OC)cc2)no1	-11.9%	1.6	1.26µM*
O=C1[C@@H]2C=CC=CC2=NC(=S)N1CCN1CCC(=C(c2ccc(F)cc2)c2ccc(F)cc2)CC1	x	2.6	x
Cc1cc(N2C(=O)C=CC2=O)c([N+](=O)[O-])cc1C	0.794µM*	x	2.82µM*
S=c1[nH]nc(-c2ccccc2)n1/N=C/C=C/c1ccco1	u	15.5	11.2µM*
O=[N+]([O-])c1ccc(Nc2nc3ccccc3s2)cc1	1.41µM*	x	-29.1%
CCOC(=O)c1c(N)sc2c1CCSC2	12.6µM*	-6.7	-21.7%
N[C@H](CCCC(=O)O)C(=O)O	x	2.5	x
O=S(=O)(CCC(F)=C(F)F)c1nnnn1C1CCCCC1	18.2%	x	-7.5%
Oc1ccc(-c2cnns2)c(O)c1	25.1µM*	x	2µM*
Cc1cc(=O)[nH]c(-n2ncc(C#N)c2N)n1	-6.2%	x	x
O=S(=O)(c1cccc(F)c1)N1CCN(C(=S)NCc2ccccc2)CC1	14.1µM*	x	x
O=C(Oc1nsnc1N1CCOCC1)c1ccccc1	28.2µM*	6.8	-26.7%
CC(=C/C(=O)O)/C(=C/c1ccccc1)C(=O)O	8.7%	-9.8	-14.0%
CC(C)CCNc1nc(N)c([N+](=O)[O-])c(NCC2CCCO2)n1 (centres undefined)	11.2µM*	x	-18.6%
CCn1c(SCC(=O)c2ccc(Br)cc2)nnc1C(C)NC(=O)Cc1ccc(OC)cc1 (centres undefined)	7.6%	2.5	-10.0%
CC(C)(C)OC(=O)N[C@@H](Cc1ccccc1)c1nnc(S(=O)(=O)Cc2cccc(F)c2)o1	u	14.3	3.98µM*
COc1cccc([C@@H]2Oc3ccc(OC)cc3C[C@H]2OC(=O)NS(=O)(=O)c2ccc(C)cc2)c1	4.3%	x	-20.1%
SMILES	ALDH1A1 block	IMPase inh	HPGD block
Cc1ccc(C(C(=O)NCC2CCCO2)N(Cc2ccccc2)C(=O)c2ccc(-c3ccccc3)[nH]2)o1 (centres undefined)	22.4µM*	11.6	u
O=C(CCC1N=C2c3ccccc3N=C(SCC(=O)Nc3ccccc3F)N2C1=O)NCc1ccccc1 (centres undefined)	x	6.9	x
O=C(c1ccc(-c2ccccc2)cc1)N1CCCC1	-14.7%	6.0	1.58µM*
COc1ccc(C(=O)OCn2nnc3ccccc3c2=O)cc1[N+](=O)[O-]	-16.8%	x	x
COc1ccc(-c2c(NC(=O)c3ccco3)n(C)c3ccccc3c2=O)cc1	u	3.2	-11.9%
CCCc1c(OCCCOc2ccc(OCC(=O)O)cc2)ccc(C(C)=O)c1O	5.7%	10.8	-12.0%
O=S1(=O)c2ccccc2N=NN1Cc1ccc(Cl)cc1	2.38µM*	1.3	28.2µM*
Cc1ccc(N(CC(=O)NCCSCc2ccco2)S(=O)(=O)c2ccc(C)cc2)cc1	-9.6%	u	-7.0%
COc1cc2c(cc1OC)-c1cc(=Nc3c(C)cc(C)cc3C)n(C)c(=O)n1CC2	-2.1%	5.0	0.0%
CC(=O)N(CC(=O)O)c1ccccc1C(=O)O	2.5%	6.9	-10.5%
CN(C)CC(C)(C)CNC(=O)c1ccc(Cc2nc3ccccc3[nH]2)cc1	13.4%	x	-5.3%
O=c1ccn(CCc2c[nH]c3ccccc23)c2c1CCCC2	14.1µM*	x	x
CCNC(=O)COc1cccc(C(=O)NCc2ccccc2)c1	-0.9%	x	-10.2%

Screening data: PubChem BioAssay, National Center for Advancing Translational Sciences (NCATS)
